Rows were chosen to be rich in hits. Some 4.7% of all compounds tested hit in one or more screens of this group.
D1 ag: activates the human D1 dopamine receptor | AID 504660 | 360,000 tested, 1% active | activation, % at 2 µM | HEK293 T-REx D1 cells, calcium flux, agonist mode; further: 0% is about no effect
Target sequence (P21728 whole entry, looked up): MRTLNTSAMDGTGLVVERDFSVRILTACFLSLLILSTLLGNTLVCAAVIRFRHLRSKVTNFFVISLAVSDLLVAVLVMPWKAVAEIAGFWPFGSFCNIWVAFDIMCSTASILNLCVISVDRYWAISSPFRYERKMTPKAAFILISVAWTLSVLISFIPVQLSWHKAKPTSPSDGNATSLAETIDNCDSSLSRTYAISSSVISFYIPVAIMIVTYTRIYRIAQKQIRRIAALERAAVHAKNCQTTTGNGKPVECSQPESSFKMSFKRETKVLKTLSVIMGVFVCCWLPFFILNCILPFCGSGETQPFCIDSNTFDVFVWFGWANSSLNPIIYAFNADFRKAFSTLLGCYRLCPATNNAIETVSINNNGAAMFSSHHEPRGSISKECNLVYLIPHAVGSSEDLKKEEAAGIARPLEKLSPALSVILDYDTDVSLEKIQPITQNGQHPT
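Inducible HEK293 T-REx D1 cells, force-coupled to calcium signalling, were plated at 4000 cells/well with tetracycline and held overnight at 30 C. After no-wash calcium dye loading, compound-evoked calcium rise over 180 s flagged agonists.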
TRHR agonist: agonists of human TRH receptor. TRHR cells, calcium flux fluo-8, FDSS agonist mode. AID 493084. 360,000 tested, 0.18% active. activation, % at 2 µM. P34981; further: 0% is about no effect
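Agonist-mode FDSS calcium read (Ex 480/Em 530, 1 s cycles) in 1536-well TRHR cells with fluo-8 dye, after 10-cycle baseline and 23 nL compound addition; TRH at EC20 (10 nM final) added afterwards for the enhancer phase.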
D1 antagonist: human D1 dopamine receptor antagonism. P21728. HEK293 TREx D1 cells, calcium flux, dopamine EC80; active compounds read low. activity change, negative = inhibition, % at 10 µM. 360,000 tested, 3.2% active. AID 504652; in the data active means activity change below about -30%; further: on the % scale 0 is the no-effect control and ±100 the full control effect
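Tetracycline-induced HEK293 Trex D1 cells, force-coupled to calcium, dye-loaded; compounds added and read 180 s, then EC80 dopamine added and calcium flux tracked kinetically another 180 s.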
TRHR PAM: allosterically enhances the human TRH receptor; AID 493056; TRHR cells, fluo-8 calcium fluorescence, EC20 TRH enhancement; 360,000 tested, 0.66% active; enhancement, % at 2 µM; in the data active means enhancement above about 30%; further: 0% is about no effect
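TRHR-expressing cells loaded with fluo-8 calcium dye were read kinetically (ex 480/em 530) during compound addition, then stimulated with an EC20 of TRH (10 nM final). Enhancement of the Gq-mediated intracellular calcium response was scored.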
D1 potentiator: potentiators of human D1 dopamine receptor; HEK293 TREx D1 cells, calcium flux, dopamine EC20 potentiation; potentiation, % at 10 µM; 360,000 tested, 0.036% active; AID 504651; in the data active means potentiation above about 30%; further: 0% is about no effect
Active calls of the source: *; · = not tested or not shown. Unless noted, no stated cut-off is given here; in the data, active means activation above about 30%; inactive means the rest.

SMILES	D1 ag	TRHR agonist	D1 antagonist	TRHR PAM	D1 potentiator
CCS(=O)(=O)c1ccc(O)c(Nc2cc(C)nc(SC)n2)c1	-2	0	-8	7	0
CCC(Sc1nc2n[nH]c(C)c2c(=N)n1-c1cccc(Cl)c1C)C(=O)N(CC)CC (centres undefined)	1	0	-41*	-3	5
CCN(CC)C(=O)C1CCN(S(=O)(=O)c2ccc3oc4ccccc4c3c2)CC1	7	0	-36*	-4	2
CN(C)n1cccc1/C=C(\C#N)S(=O)(=O)c1cccc(Cl)c1	6	0	-35*	-10	-8
Cc1ccnc(N/C=C(\C#N)c2nc(-c3cccc(Br)c3)cs2)c1	160*	0	-36*	26	-6
COC(=O)c1c(-c2cccs2)csc1NC(=O)c1cc(OC)cc(OC)c1	3	1	-1	-3	0
CCCc1cc(=O)[nH]c(SCC(=O)N2CC3(C)CC2CC(C)(C)C3)n1 (centres undefined)	2	0	-47*	-3	·
O=C(NCc1ccco1)c1csc2c1CCCCC2	1	-1	-33*	-4	0
Cc1ccc(Cl)cc1N1CCN(C(=O)c2ccc3nc[nH]c3c2)CC1	7	1	-1	2	-5
CCC(=O)Nc1ccc(Br)c(Cl)c1	2	0	-8	3	0
Cc1ccccc1NS(=O)(=O)c1ccc(C(=O)N2CCC2)cc1	-1	0	-63*	14	5
Cc1ccc2oc3c(c(=O)c2c1)C1(C(=O)N(C)c2ccccc21)N(CCCO)C3=O (centres undefined)	-1	0	-5	36*	-1
O=C(CCBr)Nc1cccc2cccnc12	1	1	6	-3	-6
COC(=O)c1scc(-c2ccc(C)cc2)c1S(=O)(=O)Nc1cccc(C(F)(F)F)c1	0	0	-6	2	2
CN(CCOc1ccc(Cl)c(Cl)c1)Cc1ccccc1	1	0	2	-1	2
COc1ccc(OC)c(NC(=O)Cn2c(=O)cc(C)c3c(C)nn(-c4cccc(Cl)c4C)c32)c1	1	0	2	3	-3
CC(=O)N[C@H](C(=O)N[C@@H](C)C(=O)N[C@H](C#N)CC(=O)O)C(C)C	2	-1	-10	2	2
CCN(CC)S(=O)(=O)c1ccc2c(c1)c(=O)c(C(=O)N1CCc3ccccc3C1)cn2C	0	-1	-37*	-4	5
COc1ccc(C(CNC(=O)c2cccc(S(=O)(=O)Nc3ccc(F)cc3)c2)N(C)C)cc1 (centres undefined)	44*	0	-23	33*	-6
CC(C)(C)c1ccc(C(=O)COC(=O)CN2C(=O)NC3(CCCC3)C2=O)cc1	7	-3	-31*	16	-3
O=C(NCc1cccnc1)C1CC(c2ccc(F)cc2)=NO1 (centres undefined)	3	0	-31*	-2	-6
CCCC(=O)Nc1cccc(Oc2ccc3c(c2)C(=O)NC3=O)c1	-1	-1	13	35*	-16
CCOC(=O)c1cccnc1SCC(=O)N(C)c1ccccc1	5	0	-44*	3	1
Nc1ccccc1Sc1ccc(C(=O)c2ccccc2C(=O)O)cc1[N+](=O)[O-]	2	0	0	-4	1
O=[N+]([O-])c1ccc(-c2ccc(/C=N/O)o2)cc1	2	0	9	6	0
SMILES	D1 ag	TRHR agonist	D1 antagonist	TRHR PAM	D1 potentiator
S=c1[nH]nc(COc2ccccc2)n1/N=C/c1ccccc1Br	3	0	8	-6	-4
COc1ccc(-n2nc(C(=O)Nc3cccc(C)n3)c3c4ccccc4n(C)c3c2=O)cc1Cl	1	0	-8	7	1
CN(C)CCCN1c2ccccc2CCc2ccc(Cl)cc21	36*	4	-96*	3	-3
CC(=O)N1c2c(cc(Br)cc2S(=O)(=O)N2CCN(c3cccc(Cl)c3)CC2)CC1C (centres undefined)	3	1	-3	0	0
Oc1ccccc1C(=S)N1CCN(c2cccc(Cl)c2)CC1	2	-1	-39*	-1	-4
Cc1ccc(-n2nc(C(=O)N3CCN(c4cc(Cl)ccc4C)CC3)c3c4ccccc4n(C)c3c2=O)cc1	1	1	11	0	2

Screening results: PubChem BioAssay, National Center for Advancing Translational Sciences (NCATS)
